Several values for one entry are separate records, joined by “and”; a condition that tells them apart may be missing. Equal entries are not always repeated. Inconclusive results are not listed. A call without a number means that no potency is given here. Activity calls are given as the source filed them. Unless noted, the call rests on the fitted dose curve; in most records, active means well fitted curve in the direction sought with a large enough effect in the repeat runs; inconclusive means weak or mixed curves; inactive means no such curve, though single readings can be large; an effect the other way counts as inactive or inconclusive.
What was measured:
[1] = qHTS assay to identify small molecule antagonists of the androgen receptor (AR) signaling pathway using the MDA cell line in the presence of 0.5 nM R1881 - cell viability counter screen (AID 1259242); details: MDA-kb2 viability, CellTiter-Fluor protease fluorescence, 16 h; series mostly up to 92.4 µM; further: nearly all actives have a fitted effect of over 45% in size; further: potency means the concentration at half of the fitted maximal effect
Method in brief: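 Concentration-response screen of compounds for toxicity in MDA-kb2 reporter cells: 16 hr at 37C with 0.5 nM R1881, endpoint live-cell protease fluorescence measured in the reporter wells.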

[2] = target: Estrogen receptor (Homo sapiens) (UniProt P03372); experiment: qHTS assay to identify small molecule antagonists of the estrogen receptor alpha (ER-alpha) signaling pathway using the BG1 cell line in the presence of 0.1 nM 17-beta-estradiol (AID 1259244); details: VM7Luc4E2 (BG1) ERE-luciferase, antagonist mode, 0.1 nM E2, 22 h; series mostly up to 92.4 µM; further: potency means the concentration at half of the fitted maximal effect; nearly all actives have a fitted effect of over 50% in size
Chain of Estrogen receptor (Homo sapiens) (P03372 whole entry, looked up): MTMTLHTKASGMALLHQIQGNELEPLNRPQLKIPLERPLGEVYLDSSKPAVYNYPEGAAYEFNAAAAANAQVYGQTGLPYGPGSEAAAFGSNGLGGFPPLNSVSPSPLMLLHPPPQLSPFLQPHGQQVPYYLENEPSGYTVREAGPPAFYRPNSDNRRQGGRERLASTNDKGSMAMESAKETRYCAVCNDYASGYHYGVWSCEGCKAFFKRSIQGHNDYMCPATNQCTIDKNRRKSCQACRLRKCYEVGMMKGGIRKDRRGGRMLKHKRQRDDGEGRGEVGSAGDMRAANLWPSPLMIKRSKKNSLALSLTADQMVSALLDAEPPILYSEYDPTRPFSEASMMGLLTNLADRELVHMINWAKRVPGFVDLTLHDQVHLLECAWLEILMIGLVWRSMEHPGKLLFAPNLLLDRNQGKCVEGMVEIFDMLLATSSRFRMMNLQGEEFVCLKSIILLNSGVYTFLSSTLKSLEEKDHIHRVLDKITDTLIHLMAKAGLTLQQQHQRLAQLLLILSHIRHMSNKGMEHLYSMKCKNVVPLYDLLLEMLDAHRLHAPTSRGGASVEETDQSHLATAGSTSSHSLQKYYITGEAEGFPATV
Method in brief: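 Compounds were tested against 0.1 nM (final) 17beta-estradiol in VM7Luc4E2 cells, which express full-length ER-alpha and an ERE-luciferase reporter; luminescence was recorded following 22 h exposure.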

[3] = qHTS assay to identify small molecule HDAC inhibitors (AID 1259364); details: HCT-116 HDAC-Glo I/II luminescence, 2 h; series mostly up to 92.4 µM;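 further: wild-type HCT-116 cells with endogenous class I/II HDAC activity; top concentration of the series differs between compounds; nearly all actives have a fitted effect of over 45% in size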
Method in brief: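 Screening used wild-type human colon HCT-116 cells incubated overnight, dosed with compounds for 2 hours, and assayed with a homogeneous luminogenic HDAC I/II reagent for 30 minutes at room temperature.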

[4] = qHTS assay to identify small molecule HDAC inhibitors - cell viability counter screen (AID 1259365); details: HCT-116 viability, CellTiter-Glo ATP luminescence, 2 h; series mostly up to 92.4 µM; further: nearly all actives have a fitted effect of over 50% in size
Method in brief: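 To flag cytotoxic hits, 1,500 wild-type HCT-116 cells per well, plated the day before, receive test compounds for 2hr at 37 C before CellTiter-Glo reagent and a luminescence read.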

[5] = qHTS assay to identify small molecule agonists of the sonic hedgehog signaling (Shh) pathway - cell viability counter screen (AID 1259366); details: NIH/3T3 Gli1-Luc viability, CellTiter-Fluor, 24 h; series mostly up to 92.4 µM; further: nearly all actives have a fitted effect of over 50% in size; further: potency means the concentration at half of the fitted maximal effect
Method in brief: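 Fluorescence from CellTiter-Fluor reports live cells in this counter screen. NIH/3T3-derived Gli1-Luc reporter cells receive test compounds for 24hr at 37C; reagent goes in at 23hr.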

[6] = qHTS assay to identify small molecule antagonists of the sonic hedgehog signaling (Shh) pathway - cell viability counter screen (AID 1259367); details: NIH/3T3 Gli1-Luc viability, CellTiter-Fluor, 24 h; series mostly up to 92.4 µM; further: nearly all actives have a fitted effect of over 55% in size; further: potency means the concentration at half of the fitted maximal effect
Method in brief: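 Fluorescence read-out (CellTiter-Fluor, 1 hr at 37C) taken after 23 hr compound treatment of 3T3 Gli1-Luc cells stimulated with conditioned medium. Cells were seeded at 2,000 per well and pre-incubated 4 hr.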

[7] = qHTS assay to identify small molecule agonists of the sonic hedgehog signaling (Shh) pathway (AID 1259368; calls by dose curve; further: nearly all actives have a fitted effect of over 15% in size; further: potency means the concentration at half of the fitted maximal effect); details: NIH/3T3 Gli1-Luc reporter, luciferase, 24 h; series mostly up to 92.4 µM
Method in brief: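 Hedgehog pathway agonism scored by increased firefly luciferase luminescence in 3T3Gli1-Luc cells treated 24 hr at 37 C; detection used a 30 min room-temperature reagent incubation.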

[8] = qHTS assay to identify small molecule phospholipidosis (PLD) inducers (AID 1259344; active means well fitted curve in the direction sought with a large enough effect; an effect the other way counts as inactive or inconclusive); details: HepG2 phospholipidosis, LipidTOX Red imaging, 24 h; series mostly up to 38.3 µM
Method in brief: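 Read-out is LipidTOX Red fluorescence (ex 595/em 615) imaged in HepG2 cells after 24 h compound exposure at 37 C, with Hoechst nuclear counterstain (ex 352/em 461) allowing per-cell normalisation.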

Compound	Potency [1]	Potency [2]	Potency [3]	Potency [4]	Potency [5]	Potency [6]	Potency [7]	outcome [8]
N#Cc1c(Cl)c(Cl)c(Cl)c(C#N)c1Cl	16.9 µM (active) and 13.7 µM (active)	6.73 µM (active) and 15.4 µM (active)	inactive	inactive	2.13 µM (active) and 3.86 µM (active)	2.39 µM (active) and 6.86 µM (active)	673 nM (active) and 969 nM (active)	–
CCCCSP(=O)(SCCCC)SCCCC	inactive	–	inactive	inactive	inactive	inactive	inactive	–
NN=C(N)N	inactive	–	inactive	–	inactive	inactive	inactive	inactive

— PubChem BioAssay (Tox21)
